Our source for the growth values is PubChem BioAssay (NCI).

Test systems include SR leukemia; RPMI-8226 leukemia; OVCAR-8 ovarian; OVCAR-5 ovarian; OVCAR-4 ovarian; SK-OV-3 ovarian; IGROV1 ovarian; OVCAR-3 ovarian; HS 578T breast; NCI/ADR-RES ovarian.
What all share (assay): NCI-60 one-dose screen, 48 h (100 = growth as untreated, 0 = no growth, -100 = all killed)
Common to all, as to details: 10 µM unless noted

About 83,000 compounds went through this panel and 20% of them were active in at least one assay; those are over-represented in the sample as a whole.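 Growth was measured after 48 h exposure to one concentration of compound in 96-well plates. Values under 10 count as active.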 Unmarked numbers belong to inactive results. Active and inactive are the calls of the source.

Regarding `COC(=O)c1[nH]nc(OC)c1C1(C(C#N)c2nc3ccccc3s2)CCCc2ccccc21` (stereo not given), the growth in the experiment with SR leukemia is 99.8%; in the experiment with RPMI-8226 leukemia, 94.7%; with OVCAR-8 ovarian, 100%; in the experiment on OVCAR-5 ovarian, 80.3%; with OVCAR-4 ovarian it was 103%; with SK-OV-3 ovarian it was 87%. Also, the growth in the experiment with IGROV1 ovarian is 79%; in the experiment with OVCAR-3 ovarian it was 98.6%; with HS 578T breast, 99.2%; in the experiment on NCI/ADR-RES ovarian, 101%.
For the compound `O=C1c2cccc3cccc(c23)C(=O)N1N1C(=O)c2cccc3c(N4CCNCC4)ccc(c23)C1=O`, the growth in the experiment on SR leukemia was -6.4% (active); with RPMI-8226 leukemia, 68.8%; in the experiment on OVCAR-8 ovarian, 82.6%; with OVCAR-5 ovarian it was 121%; in the experiment on OVCAR-4 ovarian, 116%; in the experiment on SK-OV-3 ovarian, 104%. Also, the growth with IGROV1 ovarian was 91.2%; in the experiment on OVCAR-3 ovarian it was 101%; with HS 578T breast, 85.9%; in the experiment on NCI/ADR-RES ovarian it was 82.6%.
Take `COC(=O)c1c2c(c(C)[n+]([O-])c1C)C(=O)C(NCCN1CCOCC1)=CC2=O`: the growth in the experiment on SR leukemia was 66.9%; with RPMI-8226 leukemia it was 91.9%; in the experiment on OVCAR-8 ovarian, 61.7%; with OVCAR-5 ovarian, 89.1%; in the experiment on OVCAR-4 ovarian, 35.4%; in the experiment with SK-OV-3 ovarian, 103%. Besides, the growth was 63.4% in the experiment with IGROV1 ovarian, 5.12% (active) with OVCAR-3 ovarian, 101% in the experiment on HS 578T breast and 91.7% in the experiment on NCI/ADR-RES ovarian.
On to `CN1CCN(c2ccc(Nc3ncc(C(N)=O)c(NCCCNC(=O)C4CCC4)n3)cc2)CC1`, for which the growth is 30.1% in the experiment on SR leukemia; 101% in the experiment with RPMI-8226 leukemia; 71.6% with OVCAR-8 ovarian; 116% in the experiment with OVCAR-5 ovarian; 73.1% in the experiment on OVCAR-4 ovarian; 37.8% in the experiment with SK-OV-3 ovarian. Also, the growth with IGROV1 ovarian is 85.7%; in the experiment with OVCAR-3 ovarian, 13.3%; in the experiment on HS 578T breast it was 67.2%; with NCI/ADR-RES ovarian, 105%.
As to `O=C1C(c2c[nH]c3ccccc23)=C(c2coc3cc(Br)ccc23)C(=O)N1O`, the growth is 90.5% in the experiment with SR leukemia; 89.8% with RPMI-8226 leukemia; 106% in the experiment with OVCAR-8 ovarian; 105% in the experiment with OVCAR-5 ovarian; 115% in the experiment on OVCAR-4 ovarian; 98.8% with SK-OV-3 ovarian. Further, the growth in the experiment on IGROV1 ovarian is 85.2%; in the experiment on OVCAR-3 ovarian it was 102%; in the experiment on HS 578T breast, 94.5%; in the experiment on NCI/ADR-RES ovarian it was 105%.
With `COc1nc2ccc(C)cc2cc1/C=[N+](\[O-])c1ccccc1`, the growth with SR leukemia was 39.9%; in the experiment on RPMI-8226 leukemia, 69.1%; with OVCAR-8 ovarian, 95.3%; with OVCAR-5 ovarian it was 92.6%; in the experiment on OVCAR-4 ovarian, 83.7%; in the experiment on SK-OV-3 ovarian, 79.9%. In addition, the growth is 75.2% in the experiment on IGROV1 ovarian, 96.6% in the experiment on OVCAR-3 ovarian, 91% in the experiment on HS 578T breast and 81.1% in the experiment with NCI/ADR-RES ovarian.
Take `N=C(N)c1ccc(-c2ccc(-c3ccc(F)cc3)s2)nc1`: the growth was 3.85% (active) with SR leukemia; 5.51% (active) in the experiment with RPMI-8226 leukemia; 68.9% in the experiment with OVCAR-8 ovarian; 77.6% in the experiment with OVCAR-5 ovarian; 79.7% in the experiment on OVCAR-4 ovarian; 86.3% with SK-OV-3 ovarian. In addition, the growth is 65.7% in the experiment with IGROV1 ovarian, 76.9% in the experiment with OVCAR-3 ovarian, 84.2% in the experiment with HS 578T breast and 93.5% with NCI/ADR-RES ovarian.
With `NS(=O)(=O)c1ccc(C(=O)N=Nc2c(O)[nH]c3c(F)cccc23)cc1`, the growth was 103% in the experiment with SR leukemia; 106% in the experiment with RPMI-8226 leukemia; 96.7% in the experiment with OVCAR-8 ovarian; 99.8% in the experiment on OVCAR-5 ovarian; 102% with OVCAR-4 ovarian; 109% in the experiment on SK-OV-3 ovarian. In addition, the growth is 99.5% in the experiment on IGROV1 ovarian, 117% in the experiment with OVCAR-3 ovarian, 103% in the experiment on HS 578T breast and 100% in the experiment on NCI/ADR-RES ovarian.
Consider `Cc1nc2sc(C(=O)Nc3cccc4ccccc34)c(N)c2cc1C(=O)/C=C/c1ccccc1`, for which the growth in the experiment on SR leukemia is 13.2%; in the experiment with RPMI-8226 leukemia it was -27% (active); in the experiment with OVCAR-8 ovarian, -13.9% (active); with OVCAR-5 ovarian, 13.6%; in the experiment on OVCAR-4 ovarian, 34.6%; with SK-OV-3 ovarian, 27.1%. The growth in the experiment with IGROV1 ovarian was 4.15% (active); in the experiment on OVCAR-3 ovarian it was -67.8% (active); in the experiment on HS 578T breast, 16.1%; with NCI/ADR-RES ovarian, -11.3% (active).
As for `CN1CCN(Cc2ccc(NC(=O)c3cccc(C#Cc4c(N)ncc5ccc(F)cc45)c3)cc2C(F)(F)F)CC1`, the growth in the experiment with SR leukemia was -24.6% (active); in the experiment with RPMI-8226 leukemia, -33.6% (active); in the experiment on OVCAR-8 ovarian, -51.5% (active); in the experiment with OVCAR-5 ovarian, -57.7% (active); in the experiment with OVCAR-4 ovarian, -47.6% (active); in the experiment on SK-OV-3 ovarian, 6.69% (active). The growth with IGROV1 ovarian was -42.4% (active); with OVCAR-3 ovarian, -57.4% (active); in the experiment on HS 578T breast, -37.9% (active); in the experiment with NCI/ADR-RES ovarian, -44.7% (active).
As to `CCCCCCCCN(CCCCCCCC)CC(O)c1cc(Cl)ccc1OC` (stereo not given), the growth in the experiment on SR leukemia is 14.5%; in the experiment on RPMI-8226 leukemia, 41.5%; in the experiment with OVCAR-8 ovarian, 87.9%; in the experiment on OVCAR-5 ovarian, 72.6%; in the experiment with OVCAR-4 ovarian, 66.9%; with SK-OV-3 ovarian, 78.1%. In addition, the growth was 84.9% with IGROV1 ovarian, 91.9% in the experiment with OVCAR-3 ovarian, 69.1% in the experiment on HS 578T breast and 82.6% with NCI/ADR-RES ovarian.
Turning to `C=C(CNCCc1ccc(O)cc1)[C@@H]1CC[C@]2(CO)CC[C@]3(C)[C@H](CC[C@@H]4[C@@]5(C)CCC(NCCc6ccc(O)cc6)C(C)(C)[C@@H]5CC[C@]43C)[C@@H]12` (stereo not given in full), the growth with SR leukemia was -58.5% (active); in the experiment on RPMI-8226 leukemia, -51.7% (active); with OVCAR-8 ovarian, -78.1% (active); in the experiment on OVCAR-5 ovarian it was -86.3% (active); in the experiment with OVCAR-4 ovarian it was -81.7% (active); in the experiment on SK-OV-3 ovarian, -97.4% (active). In addition, the growth was -78.4% (active) in the experiment with IGROV1 ovarian, -94.2% (active) in the experiment on OVCAR-3 ovarian, -38.9% (active) in the experiment on HS 578T breast and -54.5% (active) in the experiment with NCI/ADR-RES ovarian.
